Shown are actives, neighbours in structure and some others; about 19% of the full set was active somewhere.
uPA surface inh – qHTS for Inhibitors of Cell Surface uPA Generation | Potency, µM (series often up to 38.3 µM), hits mostly inhibitors | hit rate 0.31% among 330,000 | cell surface uPA generation assay, qHTS; active = well fitted inhibition curve with a large enough effect; inconclusive = small, poorly fitted or top-dose-only effect; inactive = no such curve, though single readings can be large or run the other way; tested in mouse RAW 264.7 cells; also: nearly all actives have a fitted effect of over 55% in size
DT40 TDP1 no CPT – qHTS for Inhibitors of human tyrosyl-DNA phosphodiesterase 1 (TDP1): qHTS in cells in absence of CPT; DT40 Tdp1-/- hTDP1 cells, no CPT, ATP luminescence, 48 h; Potency, µM (top dose mostly 46.2 µM), actives largely listed as inhibitors; hit rate 15% among 420,000; AID 686978, 2013; also: nearly all actives have a fitted effect of over 55% in size
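Cells were dispensed at 400 per well, compounds added by pin tool, plates incubated ≥48 hr at 37 °C, then CellTiter-Glo added for 30 min at room temperature before luminescence reading. Line: DT40 Tdp1-/- complemented with hTDP1; camptothecin omitted.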
DT40 TDP1 CPT – qHTS for Inhibitors of human tyrosyl-DNA phosphodiesterase 1 (TDP1): qHTS in cells in presence of CPT; Potency, µM (highest dose often 46.2 µM), actives largely listed as inhibitors; AID 686979, 2013; hit rate 12% among 420,000; chicken DT40 Tdp1-/-;hTDP1 cells + 20 nM CPT, ATP luminescence, 48 h; also: nearly all actives have a fitted effect of over 55% in size
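Chicken DT40 Tdp1-/- cells stably complemented with human TDP1 were seeded at 400 cells/well in medium containing 20 nM camptothecin, exposed to pin-transferred compounds, and grown at 37 °C for at least 48 hr. Viability was read as ATP luminescence.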
IL1B secr inh – qHTS for Inhibitors of Inflammasome Signaling: IL-1-beta AlphaLISA Primary Screen | THP-1 LPS/ATP IL-1B secretion, AlphaLISA, 16 h; stronger effect = lower value | activity change, % at 57.5 µM | hit rate 4.7% among 360,000; in the data active = activity change below about -50%; inconclusive = mostly about -30% to -49%
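THP-1 cells pretreated 1 hr with compounds (up to 57.5 uM final), then stimulated with LPS (250 ng/mL final) plus ATP (1.25 mM final); secreted IL-1B measured by AlphaLISA after 16 hr, decreased signal indicating inhibition.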
HT1080NT lethal – qHTS for induction of synthetic lethality in tumor cells producing 2HG: qHTS for the HT-1080-NT fibrosarcoma cell line; HT-1080-NT fibrosarcoma viability, CellTiter-Glo ATP luminescence, 48 h; Potency, µM (series often up to 46.1 µM), usual class: cytotoxic; hit rate 1.6% among 360,000;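 also: NT is the 2HG producing partner of a matched IDH1 knockdown line; nearly all actives have a fitted effect of over 55% in size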
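Compounds were tested in concentration-response format on HT-1080-NT cells for 48 hours at 37 degrees C. Cell viability came from CellTiter-Glo luminescence; curves were classified by r2, response magnitude and activity.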
HT1080 IDH1KD tx – qHTS for induction of synthetic lethality in tumor cells producing 2HG: qHTS for the HT-1080-IDH1KD cell line | HT-1080 IDH1 knockdown viability, ATP luminescence, 48 h | Potency, µM (top dose mostly 46.1 µM), most hits filed as cytotoxic | hit rate 2% among 360,000
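CellTiter-Glo luminescence after 48 h compound exposure at 37 degrees C of IDH1-knockdown HT-1080 cells in 5% FBS RPMI. %Activity scaled between DMSO wells and cell-free media wells, with curves fitted and assigned curve classes.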
Of the large screens only hits and unclear results are named; the others gave an inactive call. Unless noted, calls follow the shape of the dose curve; as a rule, active = well fitted curve in the direction sought with a large enough effect; inconclusive = small, poorly fitted or top-dose-only effect, or another doubt; inactive = no such curve, though single readings can be large; an effect the other way counts as inactive or inconclusive.

O=C(NCC1CCCO1)C(c1cccs1)N(Cc1ccccc1)C(=O)c1ccc(-c2ccccc2)[nH]1 (stereo not drawn)	DT40 TDP1 no CPT 21µM, DT40 TDP1 CPT inconclusive
CC(C)(C)c1nc[nH]c(=O)c1Br	none
O=c1[nH]cnc2sc(-c3ccccc3)cc12	none
O=C(CN1C(=O)NC2(CCCC2)C1=O)N1CCN(S(=O)(=O)c2cc(Cl)ccc2Cl)CC1	DT40 TDP1 no CPT inconclusive
CCC(C)(C)n1nnnc1C(c1cc2cc(OC)ccc2[nH]c1=O)N1CCc2ccccc21 (stereo not drawn)	DT40 TDP1 CPT inconclusive
COc1cc(/C=C/c2cc(C(F)(F)F)[nH]c(=O)n2)cc(OC)c1OC	DT40 TDP1 no CPT inconclusive, DT40 TDP1 CPT inconclusive, IL1B secr inh -101.1, HT1080NT lethal inconclusive, HT1080 IDH1KD tx 29.1µM
CCc1cccc(NC(=O)COC(=O)c2cn(CC)c3nc(C)ccc3c2=O)c1	DT40 TDP1 no CPT inconclusive (no result: uPA surface inh, IL1B secr inh, HT1080NT lethal, HT1080 IDH1KD tx)
COc1cccc(NC(=S)NCCC(c2ccccc2)c2ccccc2)c1	DT40 TDP1 no CPT 13µM, DT40 TDP1 CPT 20.6µM
FC(F)(F)c1nc2nccnc2[nH]1	DT40 TDP1 no CPT inconclusive, HT1080NT lethal inconclusive (no result: uPA surface inh)
COc1ccc(C2CC(c3cccs3)n3nc(N)nc3N2)cc1 (stereo not drawn)	DT40 TDP1 no CPT inconclusive, DT40 TDP1 CPT 23µM, IL1B secr inh -59
COc1cccc(NC(=O)CN(C)S(=O)(=O)c2ccc3nc(C)sc3c2)c1	none (no result: uPA surface inh, IL1B secr inh, HT1080NT lethal, HT1080 IDH1KD tx)
COc1ccc(-c2csc(NC(=O)c3c(C)noc3C)n2)cc1	DT40 TDP1 no CPT 23µM, DT40 TDP1 CPT 15µM, IL1B secr inh -52
O=C(CN1CCN(S(=O)(=O)c2ccccc2)CC1)Nc1ccc2c(c1)CCC2	DT40 TDP1 no CPT 15µM, DT40 TDP1 CPT inconclusive, IL1B secr inh inconclusive
Cc1ccc(-c2nc(NC(=O)CSc3nc(C)nc4sc5c(c34)CCCC5)ns2)cc1	DT40 TDP1 no CPT 6.5µM, DT40 TDP1 CPT 12µM (no result: uPA surface inh, IL1B secr inh, HT1080NT lethal, HT1080 IDH1KD tx)
CN1C2=C(C(=O)CC(C)(C)C2)C(c2cccs2)C2=C1CC(C)(C)CC2=O	none
Cc1nnc(NCc2n[nH]c(=O)c3ccccc23)c2ccccc12	DT40 TDP1 no CPT 10µM, DT40 TDP1 CPT 5.8µM, IL1B secr inh -101, HT1080NT lethal 16µM, HT1080 IDH1KD tx 11µM (no result: uPA surface inh)
CCCCN(C)CCNC(=O)C1CCN(S(=O)(=O)c2cccc3nsnc23)CC1	none
COc1ccccc1NC(=O)C/C(C)=N/NC(=O)C12CC3CC(CC(C3)C1)C2	DT40 TDP1 CPT inconclusive
COc1ccc(NC(=O)c2ccncc2)cc1S(=O)(=O)N1CCCCC1	none (no result: uPA surface inh)
O=C(Cc1ccccc1)N/N=C/c1ccc2c(c1)OCO2	none
O=C(NCCCN1CCOCC1)c1ccc2c(=O)n(Cc3cccc(Br)c3)c(=S)[nH]c2c1	DT40 TDP1 no CPT inconclusive, IL1B secr inh -65, HT1080NT lethal inconclusive, HT1080 IDH1KD tx inconclusive
Cc1cc(NCCCN(C)C)n2nc(-c3cccs3)cc2n1	DT40 TDP1 no CPT inconclusive, IL1B secr inh -109
O=[N+]([O-])c1ccccc1N=Nc1c(O)[nH]c2ccc(F)cc12	none
CC(C)(C)c1ccc(C2C(C(=O)c3ccco3)=C(O)C(=O)N2CC2CCCO2)cc1 (stereo not drawn)	DT40 TDP1 no CPT 18µM, DT40 TDP1 CPT inconclusive
CCC(CO)Oc1cc(NC(=O)c2cccc(OC)c2)c2ncn(C(C)C)c2c1 (stereo not drawn)	DT40 TDP1 no CPT inconclusive, DT40 TDP1 CPT inconclusive
Cc1ccccc1CN1CCc2nnc(C(C)NC(=O)C3CCN(C)CC3)n2CC1 (stereo not drawn)	none (no result: uPA surface inh, IL1B secr inh, HT1080NT lethal, HT1080 IDH1KD tx)
Cc1ccc2ncc(S(=O)(=O)c3ccccc3)c(N3CCCCC3C)c2c1 (stereo not drawn)	DT40 TDP1 no CPT 18.4µM, DT40 TDP1 CPT 23.1µM
Clc1ccc(CN2C3=NCCN3c3ccccc32)cc1Cl	DT40 TDP1 no CPT 16µM, DT40 TDP1 CPT inconclusive, HT1080NT lethal inconclusive, HT1080 IDH1KD tx inconclusive (no result: IL1B secr inh)
O=C(Nc1nc2nc(-c3ccccc3)cc(-c3ccccc3)n2n1)c1ccco1	DT40 TDP1 no CPT 23µM, DT40 TDP1 CPT 23µM, HT1080NT lethal inconclusive, HT1080 IDH1KD tx 26µM
Cc1ccc(OCCCN2CCC(C(O)(c3ccccc3)c3ccccc3)CC2)cc1	DT40 TDP1 no CPT inconclusive, DT40 TDP1 CPT inconclusive, IL1B secr inh -52, HT1080NT lethal inconclusive, HT1080 IDH1KD tx 18µM (no result: uPA surface inh)
CNC(=O)CSc1nnc(-c2ccco2)n1-c1cccc(OC)c1	none
CCCCn1nnnc1C(c1ccccc1)N1CCN(C/C=C/c2ccccc2)CC1 (stereo not drawn)	DT40 TDP1 no CPT 16.4µM, DT40 TDP1 CPT inconclusive, HT1080NT lethal inconclusive, HT1080 IDH1KD tx inconclusive (no result: uPA surface inh)
CC1CC(C)(C)NC(=S)N1CCC(=O)NCCc1ccc(Cl)cc1 (stereo not drawn)	DT40 TDP1 no CPT inconclusive
Cc1c(NC(=O)C(C)N(c2ccccc2)S(C)(=O)=O)c(=O)n(-c2ccccc2)n1C (stereo not drawn)	none
Cc1nc2ccc(S(=O)(=O)N(C)CC(=O)Nc3ccc(Br)c(C)c3)cc2s1	DT40 TDP1 no CPT 16.4µM, DT40 TDP1 CPT inconclusive (no result: uPA surface inh, IL1B secr inh, HT1080NT lethal, HT1080 IDH1KD tx)
O=C(c1ccc(COc2ccc(Cl)cc2Cl)o1)N1CCCC1	DT40 TDP1 no CPT 18µM
Cc1ccc(C(=O)Nc2nnc(-c3ccco3)o2)cc1C	DT40 TDP1 no CPT 15µM, DT40 TDP1 CPT 23µM, HT1080 IDH1KD tx inconclusive
Cc1ccc(S(=O)(=O)N2CCCCC2)cc1NC(=O)c1ccc(Cl)nc1	DT40 TDP1 no CPT inconclusive, DT40 TDP1 CPT inconclusive
COCC(=O)Nc1ccc(S(=O)(=O)NCC2CCCO2)cc1 (stereo not drawn)	none
O=C(CCc1c[nH]c2ccccc12)N/N=C/c1ccc2c(c1)OCO2	DT40 TDP1 no CPT 23.1µM

Compound activity: PubChem BioAssay, National Center for Advancing Translational Sciences (NCATS)
